Results taken from PubChem BioAssay (NCI).
This is part of a sample that, as a whole, favours compounds with a hit. Of some 83,000 tested, about 20% had one in any assay.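 Activity criterion: percent growth below 10, measured after cells in 96-well plates were exposed to a single compound concentration for 48 hours.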 The source made the active and inactive calls.

Tested on: HOP-92 NSCLC
Assay: NCI-60 one-dose screen, 48 h (100 = growth as untreated, 0 = no growth, -100 = all killed)
Details: 10 µM

Which growth does the source give for S=C(NCc1ccccc1)NCc1ccccc1 here?
The growth was 99.3% (inactive).

With CC(C)c1ccc(C(C)C(=O)N(CC2=C(C(C)c3ccccn3)c3ccccc3C2)C(C)C)cc1 (stereo not drawn) as the molecule, how does the growth read?
Its growth is 20.3% (inactive).

For COc1cc(/C=C2\CCCC3=C2NC(N)=NC3c2cc(OC)c(OC)c(OC)c2)cc(OC)c1OC (stereo not drawn), which growth is on record?
The growth was -1% (active).

How did the growth turn out when COc1ccc(-c2cc(-c3ccc(Cl)cc3)nc(SCCCC(=O)NO)n2)cc1 was run?
The growth was 1.25% (active).

How did the growth turn out when CC(C)CCN(CCC(C)C)CC(=O)Nc1ccc(S(=O)(=O)c2ccc(NC(=O)CN(CCC(C)C)CCC(C)C)cc2)cc1 was run?
The growth was 75% (inactive).

Which growth does the source give for CN(C)CCCOc1ccccc1NC1=C(Cl)C(=O)C(Nc2ccccc2OCCCN(C)C)=C(Cl)C1=O here?
Its growth is -57.1% (active).

How did the growth turn out when CC(C)(C)c1nn(-c2ccccc2)c2c1CC1(CN2Cc2ccc(Cl)cc2)C(=O)c2ccccc2C1=O was run?
Its growth is 54.8% (inactive).

For N#CCc1csc(Cc2ccccc2)n1, which growth is on record?
Its growth is 117% (inactive).

With COc1ccc(/C=C/c2nnc(/C=C/c3ccc(OC)c(OC)c3)o2)cc1OC as the molecule, how does the growth read?
Its growth is 20.4% (inactive).

With NS(=O)(=O)c1ccc(Br)cc1 as the molecule, how does the growth read?
Its growth is 94% (inactive).

CCOC(=O)CC(S(=O)(=O)c1ccccc1)S(=O)(=O)c1ccccc1 was tested. Which growth did it give?
Its growth is 89.7% (inactive).

For Nc1nc(N)c(N)c(Nc2ccc(CCO)cc2)n1, which growth is on record?
Its growth is 118% (inactive).

How did the growth turn out when CCN(CC)CCOc1ccc2c(c1O)C(=O)c1ccccc1C2=O was run?
Its growth is 75.3% (inactive).
